PubChem BioAssay (NCATS)
Records with an inconclusive call do not appear. Activity calls are given as the source filed them. Unless noted, the call rests on the fitted dose curve; in most records, active means well fitted inhibition curve with a large enough effect; inconclusive means small, poorly fitted or top-dose-only effect; inactive means flat fitted curve, though single readings scatter.

Target: Ubiquitin carboxyl-terminal hydrolase 1 (Homo sapiens) (UniProt O94782)
Assay: Inhibitors of USP1/UAF1: Pilot qHTS (AID 504865); further: nearly all actives have a fitted effect of over 35% in size; further: potency means the concentration at half of the fitted maximal effect;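 on activity change, negative = inhibition: rhodamine fluorescence freed from ubiquitin-rhodamine substrate followed over time; top concentration of the series differs between compounds; on the % scale 0 is the no-effect control and ±100 the full control effect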
Settings: purified USP1/UAF1, Ub-rhodamine cleavage fluorescence; series mostly up to 114 µM; activity change, negative = inhibition: at the top concentration
Outline: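 Deubiquitinase activity followed as kinetic rhodamine fluorescence release from 150 nM Ub-Rho. 1 nM USP1/UAF1 with compound, after 15 min room-temperature preincubation, in HEPES pH 7.8 buffer containing TCEP, EDTA, BSA and Tween-20.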

Ubiquitin carboxyl-terminal hydrolase 1 (Homo sapiens), sequence (O94782 whole entry, looked up): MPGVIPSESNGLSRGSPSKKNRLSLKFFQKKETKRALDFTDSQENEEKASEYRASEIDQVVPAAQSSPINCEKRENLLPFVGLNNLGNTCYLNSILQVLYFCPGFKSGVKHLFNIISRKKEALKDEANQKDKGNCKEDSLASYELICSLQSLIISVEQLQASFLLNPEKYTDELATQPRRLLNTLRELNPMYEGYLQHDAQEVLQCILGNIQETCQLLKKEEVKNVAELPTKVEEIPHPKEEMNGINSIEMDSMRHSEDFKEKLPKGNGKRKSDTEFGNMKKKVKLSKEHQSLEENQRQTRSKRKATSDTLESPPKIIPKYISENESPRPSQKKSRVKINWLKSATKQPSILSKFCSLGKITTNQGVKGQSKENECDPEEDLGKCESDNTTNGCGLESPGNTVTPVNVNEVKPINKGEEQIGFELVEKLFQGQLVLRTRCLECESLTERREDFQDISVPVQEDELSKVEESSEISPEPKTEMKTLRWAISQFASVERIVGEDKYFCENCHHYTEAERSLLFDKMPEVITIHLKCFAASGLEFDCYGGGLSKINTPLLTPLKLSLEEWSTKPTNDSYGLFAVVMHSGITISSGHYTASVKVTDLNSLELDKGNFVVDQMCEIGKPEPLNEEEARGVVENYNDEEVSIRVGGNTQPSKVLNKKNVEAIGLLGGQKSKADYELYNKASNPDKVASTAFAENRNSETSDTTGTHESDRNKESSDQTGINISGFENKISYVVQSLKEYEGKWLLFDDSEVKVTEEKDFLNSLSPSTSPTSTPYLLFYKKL

SMILES | activity change, negative = inhibition | Potency
Cn1c(CCCC(=O)O)nc2cc(N(CCCl)CCCl)ccc21 | -1.23% (inactive) | 
O=[N+]([O-])c1cc([As](=O)(O)O)ccc1O | 13.3% [at 54.9 µM] (inactive) | 
CC(=O)Nc1cc([As](=O)(O)O)ccc1O | -2.89% (inactive) | 
NCCc1cc(O)c(O)cc1O |  | 50.1 µM (active)
C=C1CC[C@@]2(O)[C@H]3Cc4ccc(O)c5c4[C@@]2(CCN3CC2CC2)[C@H]1O5 | -5.18% (inactive) | 
CC(C)CC(N(C)C)C1(c2ccc(Cl)cc2)CCC1 (stereo unspecified) | -8.58% (inactive) | 
CCCC1CCCCN1 (stereo unspecified) | -4.91% (inactive) | 
CC[N+]1(C)CCCC(OC(=O)C(O)(c2ccccc2)c2ccccc2)C1 (stereo unspecified) | 1.34% (inactive) | 
C[C@]12C/C(=C/O)C(=O)C[C@@H]1CC[C@@H]1[C@@H]2CC[C@@]2(C)[C@H]1CC[C@]2(C)O | -9.77% (inactive) | 
Cc1ccc(-c2nc3ccc(C)cn3c2CC(=O)N(C)C)cc1 | -5.45% (inactive) | 
O=C(O)c1ccc2[nH]cc(CCCCN3CC=C(c4ccccc4)CC3)c2c1 | -2.5% (inactive) | 
CS(=O)c1ccc(-c2nc(-c3ccc(F)cc3)c(-c3ccncc3)[nH]2)cc1 (stereo unspecified) | -11.7% (inactive) | 
Oc1cccc2cccnc12 |  | inactive
CC(C)(C)NCC(O)c1cc(Cl)c(N)c(Cl)c1 (stereo unspecified) |  | inactive
CCN(C(C)=O)c1cccc(-c2ccnc3c(C#N)cnn23)c1 | 0.599% (inactive) | 
CN(C)CCN(C)CCc1ccc(Cl)c(Cl)c1 | -7.21% (inactive) | 

SMILES | activity change, negative = inhibition | Potency
COc1cc([C@@H]2c3cc4c(cc3[C@H](O)[C@H]3COC(=O)[C@H]23)OCO4)cc(OC)c1OC |  | inactive
Oc1cc(Cl)ccc1Oc1ccc(Cl)cc1Cl | -14.3% (inactive) | 
CC1NCCOC1c1ccccc1 (stereo unspecified) | 1.57% (inactive) | 
CCN(CC)CCOC(=O)C(O)(c1ccccc1)c1ccccc1 | 1.73% (inactive) | 
CC(C)(N)Cc1ccc(Cl)cc1 | -7.06% (inactive) | 
NP(N)(=O)NC(=O)c1ccc(F)cc1 | -3.45% (inactive) | 
C#CCOC(C(=O)OCCN(C)C)(c1ccccc1)c1ccccc1 | -9.62% (inactive) | 
C#CCN(C)[C@H](C)Cc1ccccc1 | -6.16% (inactive) | 
CC(C)NCC(O)c1ccccc1Cl (stereo unspecified) | -2.59% (inactive) | 
OCCOc1ccccc1 | -14.1% (inactive) | 
CCN(CC)CCN1C(=O)CN=C(c2ccccc2F)c2cc(Cl)ccc21 | -4.18% (inactive) | 
O=C(NC(O)C(Cl)(Cl)Cl)NC(O)C(Cl)(Cl)Cl (stereo unspecified) | -1.51% (inactive) | 
CCC(C(N)=O)N1CCCC1=O (stereo unspecified) | 2.99% (inactive) | 
COC1(CS(=O)c2ccccc2)CCN(CCc2c[nH]c3ccc(F)cc23)CC1 (stereo unspecified) | -4.22% (inactive) | 
Oc1ccccc1-c1ccccc1 | -4.53% (inactive) | 
CC1OC(C)OC(C)O1 (stereo unspecified) |  | inactive

Target: DNA dC->dU-editing enzyme APOBEC-3G (Homo sapiens) (UniProt Q9HC16)
Assay: qHTS for inhibitors of Vif-A3G interactions: Validation (AID 588379); further: 0% is about no effect
Settings: Vif-A3G protein interaction assay; series mostly up to 46.1 µM; activity change, negative = inhibition: at the top concentration
Outline: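 HeLa cells stably expressing Vif and A3G-eYFP, 700 cells/well, incubated overnight at 37 deg C, then exposed to compound overnight at 37 deg C. Inhibition of Vif-mediated degradation read as increased yellow fluorescence (Ex 488/Em 500-530) by laser-scanning cytometry.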

DNA dC->dU-editing enzyme APOBEC-3G (Homo sapiens), sequence (Q9HC16 whole entry, looked up): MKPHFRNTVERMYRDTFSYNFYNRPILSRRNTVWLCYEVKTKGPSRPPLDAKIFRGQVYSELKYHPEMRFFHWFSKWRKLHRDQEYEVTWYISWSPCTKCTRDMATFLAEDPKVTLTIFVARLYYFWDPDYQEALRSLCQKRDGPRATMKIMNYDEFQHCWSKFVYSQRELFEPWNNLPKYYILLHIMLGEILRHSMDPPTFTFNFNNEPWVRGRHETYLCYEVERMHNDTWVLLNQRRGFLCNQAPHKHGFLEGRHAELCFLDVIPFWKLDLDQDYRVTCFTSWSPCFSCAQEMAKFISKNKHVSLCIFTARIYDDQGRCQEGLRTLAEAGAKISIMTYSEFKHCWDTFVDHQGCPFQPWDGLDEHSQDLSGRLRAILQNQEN

SMILES | activity change, negative = inhibition
CN(C)CCN(C)CCc1ccc(Cl)c(Cl)c1 | -0.327% (inactive)
NP(N)(=O)NC(=O)c1ccc(F)cc1 | -5.19% (inactive)
C#CCN(C)[C@H](C)Cc1ccccc1 | 1.3% (inactive)
COC1(CS(=O)c2ccccc2)CCN(CCc2c[nH]c3ccc(F)cc23)CC1 (stereo unspecified) | 1.42% (inactive)

Target: Estrogen receptor (Homo sapiens) (UniProt P03372)
Assay: qHTS assay for small molecule antagonists of estrogen receptor alpha signaling (AID 588513; active means well fitted curve in the direction sought with a large enough effect in the signal ratio, with a control signal flat, not every such curve was filed as active; the % refers to the signal ratio; further: on the % scale 0 is the no-effect control and ±100 the full control effect)
Settings: ER-alpha-UAS-bla HEK293, beta-lactamase ratio, antagonist mode; series mostly up to 76.9 µM; activity, negative = inhibition: at the top concentration
Outline: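 Antagonist mode: inhibition of 0.5 nM 17-beta-estradiol-driven beta-lactamase reporter in HEK 293 ER-alpha-UAS-bla cells, 18 h at 37C, CCF4 readout after 2 h at RT. Normalised to estradiol and DMSO; titration fitted to Hill.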

Estrogen receptor (Homo sapiens), sequence (P03372 whole entry, looked up): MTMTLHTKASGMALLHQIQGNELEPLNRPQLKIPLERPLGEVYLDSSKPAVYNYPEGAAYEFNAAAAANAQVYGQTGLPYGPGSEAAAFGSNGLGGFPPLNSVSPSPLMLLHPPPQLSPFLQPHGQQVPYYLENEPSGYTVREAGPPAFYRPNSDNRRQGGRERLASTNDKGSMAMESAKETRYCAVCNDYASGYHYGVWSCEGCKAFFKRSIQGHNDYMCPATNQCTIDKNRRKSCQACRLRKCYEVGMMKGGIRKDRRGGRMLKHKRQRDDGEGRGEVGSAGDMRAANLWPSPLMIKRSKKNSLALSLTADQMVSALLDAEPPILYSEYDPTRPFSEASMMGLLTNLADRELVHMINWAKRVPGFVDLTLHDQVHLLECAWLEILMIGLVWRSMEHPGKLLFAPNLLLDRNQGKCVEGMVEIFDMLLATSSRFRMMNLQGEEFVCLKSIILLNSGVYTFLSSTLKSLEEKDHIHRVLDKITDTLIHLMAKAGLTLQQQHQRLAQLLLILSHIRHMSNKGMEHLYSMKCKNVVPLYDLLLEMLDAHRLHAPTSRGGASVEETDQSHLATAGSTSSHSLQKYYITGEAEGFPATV

SMILES | activity, negative = inhibition | outcome
C[C@]12CCC(=O)C(O)=C1CC[C@@H]1[C@@H]2CC[C@]2(C)C(=O)CC[C@@H]12 | 16.8% (inactive) | 
c1ccc2c(c1)Nc1ccccc1S2 |  | inactive
NC(=Nc1ccccc1)Nc1ccccc1 | 12.6% (inactive) | 
OCCOc1ccccc1 |  | inactive
Oc1ccccc1-c1ccccc1 |  | inactive
